# Compounds with a hit are over-represented: about 11% of the library has one in this group of screens.
# Vaccinia Venus = inhibitors of vaccinia virus (Venus reporter); hit rate 0.46% among 330,000; Potency, µM (highest dose often 36.5 µM), without a hit: at the top dose activity change, negative = inhibition, usual class: inhibitors; Vaccinia virus Venus reporter expression, fluorescence; calls by dose curve; tested in A549 cells; also: % is scaled to controls: 0 for no effect and ±100 for the full control effect; nearly all actives have a fitted effect of over 30% in size
# Vaccinia mCherry = vaccinia inhibition (mCherry reporter) | hit rate 0.63% among 310,000 | Vaccinia virus mCherry reporter infection, fluorescence | Potency, µM (titrated, usually from 36.5 µM), for the others: at the top dose activity change, negative = inhibition, usual class: inhibitors; calls by dose curve; tested in A549 cells; also: % is scaled to controls: 0 for no effect and ±100 for the full control effect; nearly all actives have a fitted effect of over 35% in size
# NS1 inh = inhibitors of influenza NS1 protein function | Potency, µM (series often up to 46.1 µM), for the others: at the highest dose activity, positive = more growth | hit rate 0.4% among 270,000; calls by dose curve; also: actives are rising curves; nearly all actives have a fitted effect of over 50% in size
#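 OD600 was taken as the measure of yeast growth restored by compound in an NS1-expressing S. cerevisiae strain. Cells had been washed out of glucose medium and diluted 1:100 into galactose -URA medium, pH 6.0.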
# HCV inh = HCV inhibition; Huh7.5.1 HCVcc-Cre infection, luciferase reporter, 44 h; hit rate 3.4% among 340,000; AID 651820; Potency, µM (doses to about 41.8 µM), for the others: at the top dose activity change, negative = inhibition, hits mostly inhibitors; also: % is scaled to controls: 0 for no effect and ±100 for the full control effect
#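 Infectious HCV cell culture screen: compound-treated cells (1,000/well, pre-plated 4 h) are infected with HCVcc-Cre at roughly 0.5 moi and grown 44 h. Infection is quantified by luciferase signal after 15 min substrate incubation at room temperature.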
# Pf growth 48h = inhibits P. falciparum growth in the first generation, 48 h; P. falciparum luciferase growth in erythrocytes, 48 h; Potency, µM (top dose mostly 28.7 µM), for inactives: top-dose activity change, negative = inhibition, usual class: inhibitors; hit rate 5.9% among 310,000; AID 504832; also: % is scaled to controls: 0 for no effect and ±100 for the full control effect
#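 Firefly luciferase activity from engineered P. falciparum reports growth; inhibitors lower the luminescent signal. Cultures contained 2% hematocrit erythrocytes at 0.1% final parasitemia.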
# Pf growth 96h = P. falciparum growth inhibition at 96 hour, primary screen for plastid delayed-death inhibitors; P. falciparum luciferase reporter growth, 96 h; Potency, µM (doses to about 28.7 µM), for the others: at the top dose activity change, negative = inhibition, actives largely listed as inhibitors; hit rate 6.9% among 320,000; also: % is scaled to controls: 0 for no effect and ±100 for the full control effect
#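 Cell-based qHTS: luciferase-tagged P. falciparum in erythrocytes (2% hematocrit, 0.05% parasitemia final) incubated with compounds for 96 hours, 37 C, 5% CO2; luciferase detection reagent then added and luminescence measured.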
# An asterisk follows results filed as active; i = inactive; ? = inconclusive; / = no result given; [ ] = dose if it differs, or a comment. Unless noted, calls follow the shape of the dose curve; as a rule, active = well fitted inhibition curve with a large enough effect; inconclusive = small, poorly fitted or top-dose-only effect, or another doubt; inactive = no such curve, though single readings can be large or run the other way. Potency is read from the fitted curve at half-maximal effect.
SMILES,Vaccinia Venus,Vaccinia mCherry,NS1 inh,HCV inh,Pf growth 48h,Pf growth 96h
Cc1ccc(-n2cc(C(=O)c3cc(Cl)ccc3O)cc(C#N)c2=O)cc1,?,?,-47.9%,?,3.29µM*,?
O=c1[nH]c(=S)[nH]c2c1C(c1ccc(F)cc1)OC(CCc1ccccc1)C2 (stereo not given),2.3%,i,/,/,/,/
CN1/C(=C/C(=O)C2CC2)C(C)(C)c2ccccc21,-22.6%,-1.8%,/,12.5%,39.0%,-3.9%
CCOC(=O)C1=C(C)NC(SCC(=O)OC)=C(C#N)C1c1ccc(C(=O)OC)cc1 (stereo not given),-22.4%,-13.1%,-30.6%,12.0%,?,37.3%
Cc1nc(Nc2ncc(C(=O)Nc3c(C)cccc3Cl)s2)cc(N2CCN(CCO)CC2)n1,?,?,/,/,9.53µM*,7.57µM*
CN(CC(=O)Nc1ccc(Cl)cc1)S(=O)(=O)c1ccc2c(c1)n(C)c(=O)c(=O)n2C,-10.5%,i,-5.3%,-4.2%,20.1%,?
CC(C)C(O)(C#CCN1CCCCC1)C(C)C,-1.5%,-12.2%,12.6%,-4.8%,1.0%,?
COc1ccc(C2NC(=O)NC(C)=C2C(=O)OCc2ccc3c(c2)OCO3)cc1OC (stereo not given),/,/,6.1%,13.3%,4.65µM*,483.5%
COc1cc2c(cc1NC(=O)CCCN1C(=O)CCC1=O)oc1ccccc12,-7.5%,-23.6%,-7.4%,11.2µM*,39.5%,-3.6%
Cc1cc(C)c2oc(C(=O)N(Cc3ccc(F)cc3)C3CCS(=O)(=O)C3)cc(=O)c2c1 (stereo not given),-14.5%,-0.5%,-14.6%,17.2%,?,-7.0%
O=C(CSc1nnc(CCCN2C(=O)c3cccc4cccc(c34)C2=O)n1-c1ccccc1)N1CCCCC1,-15.6%,i,-5.3%,-0.8%,11.7µM*,?
COc1cccc(OCc2cc(C(=O)NCC3CCCCC3)no2)c1,/,/,-9.8%,0.5%,19.8%,11.7µM*
COc1ccc(NC(=O)C2CC(=O)OC2c2ccccc2)cc1 (stereo not given),5.8%,-7.5%,4.2%,9.5%,-6.0%,9.28µM*
COC1=C(Nc2ccccc2)C(=O)C(OC)=C(Nc2ccccc2)C1=O,-5.2%,?,/,7.7%,/,/
COCCNC(=O)C(c1ccncc1)N(C(=O)Cn1nnc2ccccc21)c1ccc(OC)cc1 (stereo not given),-17.4%,i,-4.8%,7.6%,-8.5%,-27.1%
Cc1noc(C)c1COc1ccc(C(=O)NCCc2ccc(S(N)(=O)=O)cc2)cc1,-12.0%,-6.7%,/,-10.2%,-26.8%,?
CCOC(=O)N1CCN(C(=O)c2ccc3c(=O)n(Cc4ccc(Cl)cc4)c(=S)[nH]c3c2)CC1,-30.6%,?,19.6%,-1.2%,0.6%,56.8%
COc1cccc(OCc2cc(C(=O)N3C[C@H]4C[C@@H](C3)c3cccc(=O)n3C4)no2)c1,?,-3.4%,-10.3%,3.3%,0.0%,?
CCN1C(=O)[C@H]2[C@@H](c3ccc(-c4ccccc4)cc3)N[C@@](Cc3ccccc3)(C(=O)OC)[C@H]2C1=O,?,i,/,15.1%,10.4µM*,?
Cc1ccc(C)c(Oc2cc(NC(=O)CCCn3nc(C)c([N+](=O)[O-])c3C)cc([N+](=O)[O-])c2)c1,?,?,?,12.6µM*,?,?
Cc1sc2cc(-c3cccc([N+](=O)[O-])c3)c(-c3cccc([N+](=O)[O-])c3)c[n+]2c1C,2.4%,-1.4%,0.0%,-7.3%,0.928µM*,0.828µM*
CC1=C(C(=O)OC(C)C)C(c2cccs2)C(C(=O)OC(C)C)=C(C)N1,-22.2%,-21.8%,-8.6%,?,13.1µM*,?
Cc1ccc(S(=O)(=O)/N=C2/C=C(Sc3ncn[nH]3)C(=O)c3ccccc32)c(C)c1,/,/,-23.7%,?,2.08µM*,-23.4%
CCc1ccc(CCC(=O)Nc2ccccc2C(=O)O)o1,/,/,-46.4%,34.8%,-15.3%,?
Cc1cc(C)c(C#N)c(N2CCSCC2)n1,-10.3%,-1.9%,-9.6%,?,19.2%,-21.3%
CC(C)C(=O)N1CCN(c2ccc(NC(=O)c3ccco3)cc2Cl)CC1,-6.8%,-2.6%,6.6%,-7.5%,9.28µM*,?
O=C(Nc1cccc(Cl)c1)c1c(O)c2c(n(Cc3ccco3)c1=O)CCCC2,/,/,?,?,57.3%,33.0%
CCn1nc(C(=O)N[C@@H](CCSC)c2nc3ccccc3[nH]2)c2ccccc2c1=O,-17.4%,-24.0%,-14.2%,-12.6%,/,?
CCN1C(=O)[C@H]2[C@@H](c3ccc(-c4ccc5c(c4)OCO5)c(OC)c3)N[C@@](Cc3ccccc3)(C(=O)OC)[C@H]2C1=O,-27.1%,i,/,?,1.17µM*,?

# Screening data from PubChem BioAssay.
